# PubChem BioAssay (NCI)
# This is part of a sample that, as a whole, favours compounds with a hit. Of some 83,000 tested, about 20% had one in any assay.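 Assay: single dose, 48 h. Readout: percent growth (0 = no net growth; negative = cell death). Active: <10.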 Active and inactive are the calls of the source.
# System: HL-60(TB) leukemia
# Test: NCI-60 one-dose screen, 48 h (100 = growth as untreated, 0 = no growth, -100 = all killed)
# Settings: 10 µM unless noted
row,SMILES,growth
1,CN1CCN(c2nc(Nc3ccc(O)cc3)nc3ccccc23)CC1,61.4% (inactive)
2,COc1cc(C(=O)/C=C/c2c(C(F)(F)F)nc3ccccn23)cc(OC)c1OC,-9.98% (active)
3,COCCN1CCN(Cc2ccc(-c3n[nH]c4c3C(=O)c3c(NC(=O)NN5CCOCC5)cccc3-4)cc2)CC1,-36.9% (active)
4,COc1cc(-c2csc(NC(=O)c3cc(C(F)(F)F)cc(C(F)(F)F)c3)n2)cc(OC)c1OC,29.6% (inactive)
5,C(=N\Nc1ncnc2sc3c(c12)CCNC3)/c1cccc2ccccc12,99.1% (inactive)
6,N#Cc1ccc(-n2cnc(NC(=O)[C@H]3CCN(C#N)C3)c2)cc1,-20.8% (active)
7,CCCC(O)Cn1ncc(C(=O)OCC)c1NC(=O)NCc1cccc(C(F)(F)F)c1 (stereo not given),71.2% (inactive)
8,O=C(NOC[C@H](O)CO)c1ccc(F)c(F)c1Nc1ccc(I)cc1F,6.7% (active)
9,C#Cc1cccc(NC(=O)Nc2cccc(N=C=S)c2)c1,98.7% [8.25 µM] (inactive)
10,CCn1cc(C(=O)O)c(=O)c2cc(F)c(N3CCNCC3)cc21,96.9% (inactive)
11,CCCCOC(=O)c1ccccc1O,93.2% (inactive)
12,Nc1nc(Cl)c2c(ncn2Cc2ccc(CCl)cc2)n1,90.5% (inactive)
13,c1ccc(Oc2c3ccccc3nc3ccccc23)cc1,-16.4% (active)
14,O=C1Cc2cc(O)ccc2O1,100% (inactive)
15,Cn1cc(-c2csc(-c3cn(CCCN4CCOCC4)c4ccccc34)n2)c2cccnc21,70.9% (inactive)
16,O=C(Nc1cccc2[nH]c(C(F)(F)F)nc12)c1ccc(F)cc1,49.6% (inactive)
17,Cc1c(N2CN3C[C@H](C)N4CN(c5c(C)n(C)n(-c6ccccc6)c5=O)CN5C[C@@H](C)N(C2)C3C54)c(=O)n(-c2ccccc2)n1C (stereo not given in full),-14.5% (active)
18,NC(=O)NN=C(C1CC1)C1CC1,62.2% (inactive)
19,O=C(O)c1ccc(-n2cc(/C=N/Nc3ccc(Cl)cc3Cl)c(-c3ccccc3)n2)cc1,-81.8% (active)
20,CCN(CC)CCCC(C)NCCCNc1cccc2cccnc12 (stereo not given),-5.92% (active)

row,SMILES,growth
1,COc1cc(NC2CCCCC2O)c2nc(-c3ccc(Cl)cc3)ccc2c1 (stereo not given),81.9% (inactive)
2,COc1ccc(-c2nn(-c3cccc(NC(=O)Nc4ccc(Cl)c(C(F)(F)F)c4)c3)cc2-c2ccncc2)cc1Cl,-11.3% (active)
3,C=CCOc1ccc(Cl)cc1Cl,20.5% (inactive)
4,O=C(Nc1ccc(-n2cc(-c3ccncc3)c(-c3ccc(Cl)c(O)c3)n2)cc1)Nc1ccc(Cl)c(C(F)(F)F)c1,-10.5% (active)
5,C[C@]12CC[C@H]3[C@@H](CC[C@H]4C[C@@H](O)CC[C@@]43C)[C@@H]1CC(=O)C2,83% (inactive)
6,COc1ccc(OC)c(NC(=O)c2cc3oc4ccccc4c3cc2O)c1,121% (inactive)
7,COc1cc(C2CC(=O)Nc3c2c(C)nn3-c2nc3ccccc3[nH]2)c(OC)c(OC)c1OC (stereo not given),21.5% (inactive)
8,CCCCCCCCOC(=O)c1ccccn1,119% (inactive)
9,O=C(/C=C/c1ccccc1)c1ccc(-n2cc(CN3CCN(c4cc5c(cc4F)c(=O)c(C(=O)O)cn5C4CC4)CC3)nn2)cc1,99.1% (inactive)
10,C=CCn1c(SCC(=O)Nc2ccc(C(=O)/C=C/c3ccc(Cl)cc3)cc2)nnc1-c1ccc(Cl)c(Cl)c1,56.8% (inactive)
11,CCN(CC)CC#CCOC(=O)[C@]1(C)CCC[C@]2(C)[C@H]3C[C@H]4C(C(C)C)=C[C@]3(CC[C@H]21)[C@@H]1C(=O)CCC(=O)[C@@H]14,-36.3% (active)
12,C#CC(=O)/C=C/CCCCCCC#CC(=O)CCC(=O)C#CCCCCCC/C=C/C(=O)C#C,-70.1% (active)
13,O=C(/C=C\c1ccccc1Cl)c1ccccc1,110% (inactive)
14,CCN(CC)CCN1C(=O)c2c(c3c4ccccc4[nH]c3c3[nH]c4ccccc4c23)C1=O,98.7% (inactive)
15,C=C(C)C1CC(O)C2(C)CCCC3C2C1CC(C)C3(C)CC/C(C)=C/C(O)C1CCC(=O)c2c(OC)cc(OC)cc21 (stereo not given),22.4% (inactive)
16,Cc1sc(NC(=O)c2ccc(C(C)(C)C)cc2)c(C(=O)O)c1C,45.2% (inactive)
17,O=C1CSC(c2ccc(O)cc2)N1c1nnc(Cn2cnnc2)o1 (stereo not given),59.1% (inactive)
18,COc1cc2c(cc1C)NC(=O)/C2=C\c1c[nH]c2ccccc12,47.5% (inactive)
19,COc1cccc(CCC2C(=O)CCCC2=O)c1,87.2% (inactive)
20,CC(C)=CCC[C@](C)(O)[C@H]1CC[C@]2(C)[C@@H]1CC[C@@H]1[C@@]3(C)CC[C@H](OC(=O)CCC(=O)O)C(C)(C)[C@@H]3CC[C@]12C,4.34% [100 µM] (active)
